In PubChem BioAssay AID1775 (NMMLSC, 2009) one finds fluorescence (KMESF) data, which are given here for 100 compounds.

About 820 (0.37%) of roughly 220,000 compounds were called active. This excerpt belongs to a sample that is enriched for actives. Unmarked numbers belong to inactive results. Rule as the data show it: active = fluorescence above about 47; inactive = the rest.

The experiment in a line: green autofluorescence of compounds with avidin beads – biophysical, 488/530 nm, flow cytometry, artefact control, profiling panel (AID 1775). As to conditions: compound fluorescence 488/530 nm, at 10 µM, active compounds read high. A general note: Flow cytometry measures light scatter and fluorescence of single cells or particles in a stream.
For `Cc1ccc(CCCOC(=O)C[N+]2(C)CCCC2)cc1`, the fluorescence (KMESF) is 6.

In the case of `OCCn1c(-c2ccccc2)csc1=Nc1ccccc1`, the fluorescence (KMESF) was 3.

Turning to `CCCc1nc(SCC(=O)Nc2ccc(S(=O)(=O)N(C)C)cc2)c2ccccc2n1`, the fluorescence (KMESF) was 1.

Turning to `CC(=O)N/N=C(\C)c1ccc(Br)cc1Br`, the fluorescence (KMESF) was 173 (active).

In the case of `CCOC(=O)c1nc(C)n(-c2ccc(Cl)cc2Cl)n1`, the fluorescence (KMESF) was 8.

Regarding `O=C(CCC1CCCN(Cc2ccc(O)c(Cl)c2)C1)NCc1ccccc1F` (stereo not given), the fluorescence (KMESF) is 12.

With `Cc1nc2c(-c3ccc(F)cc3)c(C)nn2c(C)c1CCC(=O)NCc1ccco1`, the fluorescence (KMESF) was 6.

In the case of `N=C(N)SCc1cccc2ccccc12`, the fluorescence (KMESF) is 68 (active).

As for `O=C(CCCCCN1C(=O)c2cccc3cccc(c23)C1=O)NCc1ccco1`, the fluorescence (KMESF) is 4.

As to `Cc1ccc(S(=O)(=O)N(C)CC(=O)NC2CCCC2)cc1`, the fluorescence (KMESF) is 10.

For `CCCCCCCCCCCCC(NC(C)=O)(C(=O)OCC)C(=O)OCC`, the fluorescence (KMESF) is 6.

For the compound `C/C=C/C(=O)Nc1ccc(N2CCN(c3ccc(C(F)(F)F)cn3)CC2)nc1`, the fluorescence (KMESF) is 8.

On to `O=C(COc1ccc(Cl)cc1)N1CCN(c2cccc(C(F)(F)F)c2)CC1`, for which the fluorescence (KMESF) is 20.

For the compound `CCCC1C(c2ccccc2)C(C#N)(C#N)C2(C#N)CC1(N)NC2=O` (stereo not given), the fluorescence (KMESF) is 90 (active).

As for `O=C(CCCCn1c(=O)[nH]c2ccccc2c1=O)NCc1ccc2c(c1)OCO2`, the fluorescence (KMESF) is 81 (active).

`COc1cc(N2CCCC2)c(OC)cc1/C=C(/C#N)c1cccc(Br)c1`: the fluorescence (KMESF) was 47 (active).

Consider `CSc1nc2nc(-c3cccc(C(F)(F)F)c3)ccn2n1`, for which the fluorescence (KMESF) was 28.

`COc1ccc(CCN2C(=O)CC(N3CCC(C(N)=O)CC3)C2=O)cc1OC` (stereo not given): the fluorescence (KMESF) was 5.

`CC(C)CC(=O)N1CCC(O)(CS(=O)(=O)Cc2ccccc2)CC1`: the fluorescence (KMESF) was 7.

As to `CCN(CC)C(=O)CC(c1ccc2c(c1)OCO2)c1c(OC)cc(OC)c2c(-c3ccccc3)cc(=O)oc12` (stereo not given), the fluorescence (KMESF) was 8.

`COc1ccc(NC(=O)Cn2c(=O)n(Cc3ccco3)c(=O)c3ccccc32)cc1`: the fluorescence (KMESF) is 36.

As for `Cc1ccc2c(C)c(C(=O)N3CCC(N4CCC(C(=O)NC5CC5)CC4)CC3)oc2c1`, the fluorescence (KMESF) is 8.

With `Cc1c(NC(=S)Nc2ccccc2)c(=O)n(-c2ccccc2)n1C`, the fluorescence (KMESF) is 4.

With `Cc1[nH]nc(SCC(=O)NCC(C)C)c1[N+](=O)[O-]`, the fluorescence (KMESF) is 6.

As for `CC(=O)NCC(=O)N1CCCC(C(=O)c2ccc3c4c(cccc24)CC3)C1` (stereo not given), the fluorescence (KMESF) was 80 (active).

On to `S=C(NCCc1ccccc1)NCc1ccccc1Cl`, for which the fluorescence (KMESF) is 13.

In the case of `O=C(Cc1c[nH]c2ccccc12)OCCOC(=O)Cc1c[nH]c2ccccc12`, the fluorescence (KMESF) was 21.

With `Cc1ccc(-c2cn(S(=O)(=O)c3cccc([N+](=O)[O-])c3)nc2N)cc1`, the fluorescence (KMESF) is 2.

With `Cc1ccccc1N(C(=O)Cc1cccs1)C(C(=O)NC1CCCCC1)c1cn(C)nc1C` (stereo not given), the fluorescence (KMESF) is 12.

On to `CC(C)CCNC(=O)CN(C(=O)Cn1nnc(-c2ccc(F)cc2)n1)C1CCCC1`, for which the fluorescence (KMESF) is 14.

Regarding `COc1cc(/C=C/C(=O)OCC(=O)N2CCOCC2)ccc1OCC#N`, the fluorescence (KMESF) is 10.

For `Cc1nc2nc(SCC(=O)NCc3ccco3)nn2c(C)c1Cc1ccccc1`, the fluorescence (KMESF) was 15.

As for `O=C1NC2(CCCCCC2)C(=O)N1CCS(=O)(=O)Oc1ccccc1`, the fluorescence (KMESF) is 12.

As for `Cc1cc(C)nc(NC(=O)/C=C/c2ccc(Cl)cc2)n1`, the fluorescence (KMESF) was 6.

As for `Cc1c(CN2CCCC(C(=O)c3cccc(Cl)c3)C2)c(=O)n(-c2ccccc2)n1C` (stereo not given), the fluorescence (KMESF) is 67 (active).

Take `Cc1nc(-c2ccc(Cl)cc2)sc1C1(C)CC(c2ccccc2F)=NO1` (stereo not given): the fluorescence (KMESF) was 7.

For `CCNC(=O)COc1cc(C)c(Br)c(C)c1`, the fluorescence (KMESF) was 9.

Regarding `COc1ccccc1NC(=O)C[n+]1ccccc1`, the fluorescence (KMESF) is 10.

Take `O=C(N/N=C/c1cccc2cccnc12)[C@H]1C[C@@H]1c1ccccc1`: the fluorescence (KMESF) is 4.

With `CCOC(=O)c1sc(/N=C/Nc2nc(C)c(C(=O)OCC)s2)nc1C`, the fluorescence (KMESF) is 54 (active).

Consider `CCOc1ccc2sc(NS(=O)(=O)c3ccc(N)cc3)nc2c1`, for which the fluorescence (KMESF) is 4.

Turning to `COC(=O)c1c(C)oc(C)c1S(=O)(=O)NCc1ccc(Cl)cc1`, the fluorescence (KMESF) was 6.

As for `CC(C)COC(=O)n1c(=O)oc2ccc(S(=O)(=O)N3CCCCC3)cc21`, the fluorescence (KMESF) was 7.

As for `Cc1cc(C(=O)NCCc2ccc(Cl)cc2)n(-c2ccccc2)n1`, the fluorescence (KMESF) was 6.

As for `CCOCN(C(=O)Cn1c(C(C)O)nc2ccccc21)c1c(C)cccc1CC` (stereo not given), the fluorescence (KMESF) was 57 (active).

For the compound `O=C(NNS(=O)(=O)c1ccc(F)cc1)c1cnccn1`, the fluorescence (KMESF) was 10.

Regarding `O=C(COC(=O)CCC(=O)c1cccs1)NCc1ccco1`, the fluorescence (KMESF) was 9.

`O=C(/C(=N\O)n1cncn1)c1ccc(Br)cc1Br`: the fluorescence (KMESF) was 5.

On to `CN(c1ccccc1)c1ccc(/C=c2\s/c(=C(/C#N)C(=O)C(C)(C)C)n(Cc3ccco3)c2=O)cc1`, for which the fluorescence (KMESF) was 453 (active).

Consider `COC(=O)CSc1ccc2nnc(CCNS(=O)(=O)c3ccc(C)cc3)n2n1`, for which the fluorescence (KMESF) was 4.

Turning to `Cc1nnc(Nc2ccccc2F)s1`, the fluorescence (KMESF) is 5.

On to `NC(=O)N/N=C\c1cccs1`, for which the fluorescence (KMESF) is 12.

Regarding `CCCN(CCC)C(=S)Nc1cc(C(=O)OC)ccc1C(=O)OC`, the fluorescence (KMESF) was 3.

As to `CCOC(=O)c1cc2c(=O)[nH]c(C(Cl)(Cl)Cl)nc2o1`, the fluorescence (KMESF) was 5.

For `Cn1c(CCC(=O)OCC(=O)NCc2ccccc2Cl)nc(=O)c2ccccc21`, the fluorescence (KMESF) was 21.

Consider `Fc1cccc(Cl)c1CSc1ccc(-c2ccco2)nn1`, for which the fluorescence (KMESF) is 49 (active).

Consider `CCN(CC(=O)Nc1cccc(S(N)(=O)=O)c1)Cc1nc2ccccc2c(=O)[nH]1`, for which the fluorescence (KMESF) was 7.

As to `Cn1c(=O)c2c(ncn2CCc2ccccc2)n(C)c1=O`, the fluorescence (KMESF) is 11.

Regarding `COC(=O)c1ccc(C2CC(=O)Nc3cc(OC)c(OC)cc32)cc1` (stereo not given), the fluorescence (KMESF) is 19.

Consider `O=C(c1ccc(F)cc1)N1CCC(n2nnc3ccccc32)CC1`, for which the fluorescence (KMESF) was 34.

For the compound `O=C(NCCOc1ccccc1Cl)C(=O)Nc1ccccc1`, the fluorescence (KMESF) is 2.

Regarding `CCOC(=O)C(C)Sc1nnc(CSc2nc3nc(C)cc(C)n3n2)o1` (stereo not given), the fluorescence (KMESF) was 15.

Consider `Cc1ccc(C(=O)Nc2nnc(-c3ccncc3)s2)o1`, for which the fluorescence (KMESF) is 9.

With `COc1ccc(N2CC(C)Cn3c2nc2c3c(=O)n(Cc3ccccc3F)c(=O)n2C)c(OC)c1` (stereo not given), the fluorescence (KMESF) was 54 (active).

As for `N/C(=N\OC(=O)CCn1cccc(C(F)(F)F)c1=O)c1ccc(OC(F)(F)F)cc1`, the fluorescence (KMESF) was 8.

`CC(=O)Nc1cccc(Oc2cc(C#N)c(C#N)cc2N2CCOCC2)c1`: the fluorescence (KMESF) is 7.

`CS/C(=C\C(=O)c1ccco1)Nc1ccccc1Cl`: the fluorescence (KMESF) is 7.

Turning to `CCOC(=O)N1CCN(c2cc(C)c([N+](=O)[O-])cc2F)CC1`, the fluorescence (KMESF) was 7.

On to `C/C(=N\Nc1cccc(C(=O)O)c1)c1ccc2c(c1)Nc1ccccc1S2`, for which the fluorescence (KMESF) is 11.

With `Oc1[nH]c2ccc(Br)cc2c1N=Nc1nn[nH]n1`, the fluorescence (KMESF) is 4.

On to `CCOc1ccc(Br)cc1CSC(=N)N`, for which the fluorescence (KMESF) is 8.

Consider `O=C(COc1cccc(-n2cnnn2)c1)NCCC1=CCCCC1`, for which the fluorescence (KMESF) is 5.

On to `O=C(/C=C/c1ccc(Cl)c([N+](=O)[O-])c1)c1ccc(O)cc1`, for which the fluorescence (KMESF) was 6.

Turning to `Cc1ccc(OCC(=O)Nc2ccc(-c3nnc(-c4ccco4)o3)cc2)cc1`, the fluorescence (KMESF) was 50 (active).

Take `O=C(CSc1ccccc1F)NC1CCS(=O)(=O)C1` (stereo not given): the fluorescence (KMESF) was 9.

Take `Cc1c(CN2CCC(C)CC2)c(=O)n(-c2ccccc2)n1C`: the fluorescence (KMESF) was 9.

`CC(CO)(CO)NC(=O)c1ccc(=O)[nH]n1`: the fluorescence (KMESF) is 4.

Consider `COc1ccc(CCNC(=O)C2CC3Cn4c(nc5cc(C)c(C)cc54)C3N2C)cc1` (stereo not given), for which the fluorescence (KMESF) is 8.

In the case of `COc1ccccc1NC(=O)CCCc1c[nH]c2ccccc12`, the fluorescence (KMESF) is 257 (active).

As to `COc1ccc2c(c1)cc1n2CCN=C1NN`, the fluorescence (KMESF) is 7.

As to `CS/C(=C\[N+](=O)[O-])Nc1ccc(C)cc1`, the fluorescence (KMESF) was 12.

Turning to `CN(C)c1ccc(/C=C/C(=O)c2ccc(O)cc2)cc1[N+](=O)[O-]`, the fluorescence (KMESF) was 6.

For the compound `O=C(Cc1c(F)cccc1Cl)N1CCN(C(=O)c2ccco2)CC1`, the fluorescence (KMESF) was 91 (active).

On to `Fc1ccc(Cn2nnnc2C(c2cccs2)N2CCCCCC2)cc1` (stereo not given), for which the fluorescence (KMESF) is 62 (active).

Take `O=C1CC(Cc2ccc(Cl)cc2)C(=O)N1c1cc(Cl)ccn1` (stereo not given): the fluorescence (KMESF) is 3.

With `COc1cccc(C(=O)N2CCCC(CCC(=O)NCc3ccc(F)c(F)c3)C2)c1` (stereo not given), the fluorescence (KMESF) is 8.

With `CC(C)CCNC(=O)C(C)N(C(=O)Cn1nnc(-c2ccc(F)cc2)n1)C1CCCC1` (stereo not given), the fluorescence (KMESF) was 51 (active).

With `COc1cccc(C(=O)Nc2ccc(N3CCCC3)cc2)c1`, the fluorescence (KMESF) was 9.

For `CN(C)S(=O)(=O)Oc1ccccc1C(=O)Nc1ccccc1Cl`, the fluorescence (KMESF) was 81 (active).

Turning to `Cc1cccc(N2CC(C)Cn3c2nc2c3c(=O)n(CC(=O)OCc3ccccc3)c(=O)n2C)c1` (stereo not given), the fluorescence (KMESF) was 5.

For the compound `CCOc1ccc(-c2nnc(-c3ccco3)o2)cc1`, the fluorescence (KMESF) was 8.

As for `CC(O)c1nc2ccccc2n1Cc1ccc([N+](=O)[O-])cc1` (stereo not given), the fluorescence (KMESF) was 7.

Consider `Nc1c(-c2ccc(F)cc2)cnn1C1CCS(=O)(=O)C1` (stereo not given), for which the fluorescence (KMESF) was 7.

As to `C/C(=N/Nc1ccc(Cl)cc1)c1cnnc(-c2ccccc2)n1`, the fluorescence (KMESF) is 21.

As for `Cc1cc(N2CCN(c3ccc(F)cc3)CC2)n2ncnc2n1`, the fluorescence (KMESF) is 9.

For the compound `Cc1ccccc1CN1CCN(C(=O)c2cccc(F)c2)CC1`, the fluorescence (KMESF) was 4.

In the case of `CCOC(=O)c1sc(NC(=O)c2ccncc2)nc1C`, the fluorescence (KMESF) is 4.

On to `CN=C(c1ccccc1)c1c(C)cccc1C`, for which the fluorescence (KMESF) is 1.

On to `COc1ccc(CCN2C(=O)N(c3ccc(OC)cc3)C(=O)C2CC(=O)Nc2ccc(OC)cc2)cc1` (stereo not given), for which the fluorescence (KMESF) was 6.

With `COC/C=C/C1=CC2=CC(=O)C(C)(OC(=O)CCC(=O)OC)C(=O)C2=CO1` (stereo not given), the fluorescence (KMESF) was 10.
